Laboratory results as given in PubChem BioAssay.

Tested on: Plasmodium falciparum Sir2 (PF13_0152, Sir2A)
Assay: pfSir2 binders on small-molecule microarrays, primary screen, biochemical, small-molecule microarray, 635 nm fluorescence (AID 1098);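 further: score merges spot fluorescence intensity with its signal-to-noise ratio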
Details: small-molecule microarray binding, fluorescence 635 nm; higher = more signal

SMILES | composite z-score
NC(=O)NCC#Cc1ccc2c(c1)[C@]1(C(=O)N2)[C@H](C(=O)O)[C@H]2C(=O)O[C@H](c3ccccc3)[C@H](c3ccccc3)N2[C@@H]1c1ccc(OCCO)cc1 | 1.49
[N-]=[N+]=Nc1ccccc1C[C@]1(C(=O)N2CCOCC2)N=C(c2ccc(OCCCO)cc2)O[C@H]1c1ccccc1 | 1.11
COc1ccc(C#Cc2ccc3c(c2)[C@]2(C(=O)N3)[C@H](c3ccc(O)cc3)N3[C@H](c4ccccc4)[C@H](c4ccccc4)OC(=O)[C@H]3[C@@H]2C(=O)O)cc1 | 1.04
O=C1O[C@@H](c2ccccc2)[C@@H](c2ccccc2)N2[C@@H](c3ccc(OCCO)cc3)[C@]3(C(=O)Nc4ccccc43)[C@@H](C(=O)O)[C@H]12 | 0.327
C=C(/C(=C/C[C@H](OC(C)=O)c1cccc(OCCO)c1)c1cnc2ccccc2c1)C(C)C | -0.96
COc1ccc([Si](C)(C)[C@H]2[C@H](CCn3cc([C@H](O)c4ccccc4)nn3)O[C@@]3(C(=O)N(Cc4ccc(N5C(=O)c6cccc7cccc5c67)cc4)c4ccccc43)[C@@H]2C)cc1 | 0.93
CCC(CC)C(O)C1C=CC2C(=O)N(c3ccccc3)C(=O)C2N1Nc1ccc(C(C)C)cc1 (stereo unspecified) | 1.23
COC1OC[C@]2(C)[C@H]3C4=C(CN2C(=O)OC(C)(C)C)[C@H](C)C(CO)C(CO)C4CC[C@@H]13 (stereo partly specified) | 0.422
COC(=O)[C@@]1(Cc2ccccc2N=[N+]=[N-])N=C(c2ccc(OCCCO)cc2)O[C@H]1c1ccccc1N=[N+]=[N-] | 1.52
CC1CC/C=C\[C@H]2OC34C=CCN(C(C)C)C(=O)[C@H]3N(CCCCCCO)C(=O)[C@@H]4C2C(=O)O1 (stereo partly specified) | 0.733
COC(=O)[C@@]1(Cc2ccc(OC)cc2)[C@H]2c3cc(C(=O)N4CCCC4)n(Cc4cccc5ccccc45)c3C[C@H]2CN1C(=O)c1ccccc1 | 0.654
COc1ccc([Si](C)(C)[C@H]2[C@H](CC(=O)N(CCO)Cc3ccccc3)O[C@@]3(C(=O)N(Cc4cccc(N5CCOC5=O)c4)c4ccccc43)[C@@H]2C)cc1 | 1.18
Cc1cc(C)c(C(O)C2C=CC3C(=O)N(c4ccccc4)C(=O)C3N2Nc2ccc(C(C)C)cc2)c(C)c1 (stereo unspecified) | 0.68
C=C(/C(=C/C[C@@H](OC(C)=O)c1cccc(OCCO)c1)c1cc(C(=O)OC)ccc1OC)C(C)C | 0.628
O=C1O[C@H](c2ccccc2)[C@H](c2ccccc2)N2[C@H]1[C@@H](C(=O)Nc1nc3ccccc3s1)[C@]1(C(=O)Nc3ccc(C#CC4(O)CCCCCC4)cc31)[C@H]2c1ccccc1OCCO | 1.55
CN1C(=O)C2C=CC(C(O)C#Cc3ccccc3)N(Nc3ccccc3)C2C1=O (stereo unspecified) | 1.58
C=CC[C@@]1(C(=O)N2CCOCC2)N=C(c2ccc(OCCCO)cc2)O[C@@H]1c1ccccc1CN=[N+]=[N-] | 0.706
COc1cc(OC)c(C(O)C2C=CC3C(=O)N(C)C(=O)C3N2NC(=O)OC(C)(C)C)cc1Br (stereo unspecified) | 1.07

SMILES | composite z-score
CC(C)(C)OC(=O)CC[C@]1(C(=O)NCc2ccccc2)N=C(c2ccc(OCCCO)cc2)O[C@H]1c1ccccc1CN=[N+]=[N-] | 1.45
CCCCCCc1nc(C2CC2)cc2c1[Si](C(C)C)(C(C)C)O[C@H]2c1ccccc1 | 0.454
COc1ccc(NC(=O)O[C@H]2[C@H](OC(=O)Nc3ccccc3)[C@H](OC(=O)Nc3ccccc3)[C@@H](OC)O[C@@H]2CO)cc1 | 1.58
COc1ccc([Si](C)(C)[C@@H]2[C@@H](CCO)O[C@]3(C(=O)N(Cc4ccc(N5CCCCC5=O)cc4)c4ccccc43)[C@H]2C)cc1 | 1.15
COC(=O)c1cn(C[C@@H](Cc2ccccc2)NC(=O)N[C@H](CO)CCc2oc(C(C)=O)c(C(=O)OC)c2C(=O)OC)nn1 | 0.741
C=C(CCCC)/C(=C/C[C@@H](OC(=O)c1ccncc1)c1ccccc1OCCO)c1cnc2ccccc2c1 | 1.26
O=C1NC(=O)C2C1C=CC(C(O)c1ccco1)N2Nc1ccccn1 (stereo unspecified) | 0.76
C=CCC(OC(C)=O)[C@@H]1[C@@H](N(Cc2cc3ccccc3o2)C(=O)c2ccc(C)cc2)c2cc(OCCCO)ccc2N1C(=O)Cc1ccc(OC)cc1 (stereo partly specified) | -0.0682
C=CCC(OC(C)=O)[C@@H]1[C@@H](N(Cc2ccc(-c3cccc(C(F)(F)F)c3)o2)C(=O)c2ccc(-c3ccccc3)cc2)c2cc(OCCCO)ccc2N1C(=O)c1ccc2ccccc2n1 (stereo partly specified) | -0.219
CN1C(=O)C2C=CC(C(O)c3cccc(O)c3)N(Nc3ccccc3)C2C1=O (stereo unspecified) | 1.15
CN1C(=O)C2C=CC(C(O)COCc3ccccc3)N(N(c3ccccc3)c3ccccc3)C2C1=O (stereo unspecified) | 0.35
COCCCNC(=O)[C@]1(CCS(=O)(=O)c2ccccc2)N=C(c2ccc(OCCCO)cc2)O[C@@H]1c1ccccc1N=[N+]=[N-] | 1.47
O=C1C2C=CC(C(O)c3ccccc3)N(Nc3ccccc3F)C2C(=O)N1c1ccccc1 (stereo unspecified) | 0.797
CCOC(=O)c1ccc(NC(=O)O[C@H]2[C@H](OC(=O)Nc3ccc4c(c3)OCO4)[C@@H](OC(=O)Nc3ccc4c(c3)OCO4)[C@@H](OC)O[C@@H]2CO)cc1 | 1.41
COc1ccc([Si](C)(C)[C@@H]2[C@@H](CC(=O)N3Cc4ccccc4C[C@H]3CO)O[C@]3(C(=O)N(C)c4ccccc43)[C@H]2C)cc1 | 1.22
O=C(NCC(F)(F)F)[C@@H]1c2ccccc2C(=O)N(Cc2ccccc2C(F)(F)F)[C@H]1c1ccc(CO)cc1 | 1.78
OCC1CC(c2ccccc2)=NO1 (stereo unspecified) | 0.0686
C=CCNC(=O)[C@@H]1[C@H]2C(=O)O[C@H](c3ccccc3)[C@H](c3ccccc3)N2[C@H](c2ccc(O)cc2)[C@@]12C(=O)N(C(=O)OCCOC)c1ccc(C#CC3(O)CCCCCC3)cc12 | 0.482
